Unmarked numbers belong to inactive results. Inconclusive results are not listed. Active and inactive are the calls of the source. Calls follow the shape of the dose curve; as a rule, active = well fitted curve in the direction sought with a large enough effect; inconclusive = small, poorly fitted or top-dose-only effect, or another doubt; inactive = no such curve, though single readings can be large; an effect the other way counts as inactive or inconclusive.

Experiment [1] relates to Zika virus NS2B-NS3 protease (linked construct). Kind of experiment: Primary screen NINDS Rhodamine qHTS for Zika virus inhibitors (AID 1347160). Also: nearly all actives have a fitted effect of over 55% in size. The gist of the method: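 Kinetic fluorescence (Ex 480 nm, Em 540 nm) over 15 min with 1.5 microM Rhodamine110 peptide and 25 nM linked protease.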
For orientation: Quantitative high-throughput screening tests each substance at several concentrations.

The target of experiment [2] is Calcium and integrin-binding protein 1 (Homo sapiens) (UniProt Q99828). Kind of experiment: Primary qHTS for Identification of Calcium Integrin Binding Protein 1 (CIB1) Competitor (AID 1508620).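 Also: GST tagged CIB1 binding a fluorescein labelled alphaIIb integrin peptide tracer; top concentration of the series differs between compounds; % is scaled to controls: 0 for no effect and ±100 for the full control effect.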 The gist of the method:
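CIB1-GST (1 uM final) and compound incubated 15 min at room temperature before adding FITC-alphaIIb peptide tracer (100 nM final). Competition for binding read by fluorescence polarization (ex 480, em 540) after another 15 min at room temperature.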

A short description of experiment [3]: Primary qHTS for inhibitors of nuclear receptor binding SET domain protein 2 (NSD2) in an isogenic RCH-ACV NSD2 p.E1099K mutant (9B) (AID 1645876). Also: nearly all actives have a fitted effect of over 70% in size. Also: potency is read from the fitted curve at half-maximal effect.
Experiment [4] addresses Glutathione peroxidase 1 (Homo sapiens) (UniProt P07203). Kind of experiment: Primary qHTS Assay for Inhibitors of Recombinant Selenoprotein Glutathione Peroxidase 1 (GPX1) (AID 1845191). Also: nearly all actives have a fitted effect of over 65% in size. The gist of the method:
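10 nM GPX1 + cpd, 30 min RT; start w/ 1 mM GSH, 0.5 mM cumene hydroperoxide, 0.5 mM NADPH, 100 nM GR, 0.01% BSA; buffer 50 mM Tris-HCl pH 7.5, 2 mM EDTA, 150 mM NaCl; Fl 340/450, 0 & 15 min.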

In experiment [5] the target is Phospholipid hydroperoxide glutathione peroxidase GPX4 (Homo sapiens) (UniProt P36969). Kind of experiment: Primary qHTS Assay for Inhibitors of Recombinant Selenoprotein Glutathione Peroxidase 4 (GPX4) (AID 1845192). Also: % is scaled to controls: 0 for no effect and ±100 for the full control effect; nearly all actives have a fitted effect of over 65% in size. The gist of the method:
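NADPH consumption, followed by fluorescence at 340/450 nm between 0 and 15 min, reports GPX4 activity via coupled glutathione reductase (100 nM). Enzyme 200 nM was pre-exposed to compound 30 min; 0.5 mM cumene hydroperoxide and 1 mM GSH served as substrates.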

The target in experiment [6] is Luciferin 4-monooxygenase (Photinus pyralis) (UniProt P08659). Kind of experiment: Primary firefly luciferase (FLuc) qHTS assay for identification of artifact compounds. (AID 1845220). Also: nearly all actives have a fitted effect of over 60% in size. Conditions: outcome: dose series up to 54.1 µM unless noted. A digest of the protocol:
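Compounds sat 15 min at room temperature with 10 uM luciferin and 10 uM ATP (pH 7.6 Tris acetate). Firefly luciferase (10 nM final) was then added, and luminescence was read 5 min later. Data normalized to no-enzyme and DMSO controls were Hill-fitted.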

Experiment [7] has as its system Nanoluciferase (engineered Oplophorus gracilirostris luciferase). Kind of experiment: Primary Nanoluciferase (NLuc) qHTS assay for identification of artifact compounds. (AID 1845222).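 Also: 0% = DMSO and -100% = no enzyme.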 The gist of the method:
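Luminescence from secreted NLuc (filtered, 1:55-diluted S16 cell medium) read 5 min after Nano-Glo substrate; compounds preincubated 15 min, RT. Hill fits of inhibition normalized to DMSO and no-enzyme.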

Experiment [8] has as its system CRL-7250. Kind of experiment: Cytotoxic Profiling of Annotated Libraries Using Quantitative High-Throughput Screening (AID 1296008). Also: nearly all actives have a fitted effect of over 60% in size. Also: potency is read from the fitted curve at half-maximal effect. As to max response: % is scaled to controls: 0 for no effect and ±100 for the full control effect. Conditions: Five cell lines viability, CellTiter-Glo ATP luminescence, 48-72 h; max response: active compounds read low. A digest of the protocol:
(§1)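 Cytotoxicity was measured as CellTiter-Glo ATP luminescence, read after 10 min at room temperature. Compound treatment of the cells lasted 48 or 72 hr at 37 degrees Celsius in a qHTS format.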

The test system of experiment [9] is HEK293. Described as above. Conditions: Five cell lines viability, CellTiter-Glo ATP luminescence, 48-72 h; max response: active compounds read low. The gist of the method: as §1
Background: Cellular ATP, detected with luciferase, serves as a proxy for viable cell number.

The subject of experiment [10] is HaCat. Described as above. Conditions: Five cell lines viability, CellTiter-Glo ATP luminescence, 48-72 h; max response: active compounds read low. The gist of the method: as §1
Experiment [11] has as its system NIH3T3. The description is as above. Conditions: Five cell lines viability, CellTiter-Glo ATP luminescence, 48-72 h; max response: active compounds read low. A digest of the protocol: as §1
The subject of experiment [12] is C33A. Kind of experiment: Primary qHTS to identify gynecologic anti-cancer compounds using libraries of approved drugs and bioactive compounds (AID 1345084). Also: nearly all actives have a fitted effect of over 55% in size. Also: potency is read from the fitted curve at half-maximal effect. Conditions: Gynecologic cancer cell panel viability, ATPlite luminescence, 48 h; series mostly up to 57.5 µM. The gist of the method:
(§2)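 Luminescence from the ATPlite ATP-monitoring reagent indicates viable cell number; lower signal means cytotoxicity. Cells received compound 16 h after seeding and were exposed for 48 h across five concentrations.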

Experiment [13] deals with CASKI. The description is as above. Conditions: Gynecologic cancer cell panel viability, ATPlite luminescence, 48 h; series mostly up to 57.5 µM. The gist of the method: as §2
The subject of experiment [14] is Es-2. The description is as above. Conditions: Gynecologic cancer cell panel viability, ATPlite luminescence, 48 h; series mostly up to 57.5 µM. The gist of the method: as §2
The test system of experiment [15] is Hek293T. The experiment is described as above. Conditions: Gynecologic cancer cell panel viability, ATPlite luminescence, 48 h, control line for the selectivity index; series mostly up to 57.5 µM. A digest of the protocol: as §2
The test system of experiment [16] is JEG-3. The description is as above. Conditions: Gynecologic cancer cell panel viability, ATPlite luminescence, 48 h; series mostly up to 57.5 µM. A digest of the protocol: as §2
The subject of experiment [17] is OV90. Described as above. Conditions: Gynecologic cancer cell panel viability, ATPlite luminescence, 48 h; series mostly up to 57.5 µM. The gist of the method: as §2
For experiment [18], the system named is PA-1. Described as above. Conditions: Gynecologic cancer cell panel viability, ATPlite luminescence, 48 h; series mostly up to 57.5 µM. The gist of the method: as §2
The subject of experiment [19] is Tov-21-G. The description is as above. Conditions: Gynecologic cancer cell panel viability, ATPlite luminescence, 48 h; series mostly up to 57.5 µM. The gist of the method: as §2
The subject of experiment [20] is Tov112D. The experiment is described as above. Conditions: Gynecologic cancer cell panel viability, ATPlite luminescence, 48 h; series mostly up to 57.5 µM. The gist of the method:
as §2

Chain of Calcium and integrin-binding protein 1 (Homo sapiens) (Q99828 whole entry, looked up): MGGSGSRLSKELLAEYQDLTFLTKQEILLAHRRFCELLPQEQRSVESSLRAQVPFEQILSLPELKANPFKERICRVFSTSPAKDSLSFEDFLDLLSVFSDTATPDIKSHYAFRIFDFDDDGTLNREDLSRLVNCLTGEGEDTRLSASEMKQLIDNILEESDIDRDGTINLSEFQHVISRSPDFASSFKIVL
Chain of Phospholipid hydroperoxide glutathione peroxidase GPX4 (Homo sapiens) (P36969 whole entry, looked up): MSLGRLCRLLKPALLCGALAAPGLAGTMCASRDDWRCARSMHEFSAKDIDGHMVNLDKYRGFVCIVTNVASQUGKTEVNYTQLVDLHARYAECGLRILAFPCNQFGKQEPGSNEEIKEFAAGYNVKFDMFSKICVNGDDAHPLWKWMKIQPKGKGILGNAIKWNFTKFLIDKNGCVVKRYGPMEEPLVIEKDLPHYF
Chain of Glutathione peroxidase 1 (Homo sapiens) (P07203 whole entry, looked up): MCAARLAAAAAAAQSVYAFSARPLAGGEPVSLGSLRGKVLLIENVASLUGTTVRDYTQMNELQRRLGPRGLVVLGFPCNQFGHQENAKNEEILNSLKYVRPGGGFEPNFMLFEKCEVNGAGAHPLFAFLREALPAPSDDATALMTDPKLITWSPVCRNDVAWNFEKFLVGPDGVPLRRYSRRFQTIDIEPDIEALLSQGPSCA

In the case of `Cc1c(N2C(=O)[C@@H]3[C@H](O)CCN3C2=O)ccc(C#N)c1Cl`, the Potency entry in experiment [1], in experiment [2], in experiment [3], in experiment [4], in experiment [5] and in experiment [7] was “inactive” in each case. Moreover, the Potency result in [12], in experiment [13], in experiment [14], in [15], in experiment [16] and in experiment [17] was “inactive” each time. The Potency result in experiment [18], in experiment [19] and in experiment [20] was “inactive” throughout. Moreover, the molecule was classed as inactive in experiment [6] and in [10]. The figures for the max response in [8], in [9] and in experiment [11] were -13.8%, -6.16% and -8.96%, respectively.

In the case of `CC1(C)C(=O)N(c2ccc(C#N)c(C(F)(F)F)c2)C(=O)N1CCCCO`, the Potency entry in experiment [1], in experiment [2], in experiment [3], in experiment [4], in experiment [5] and in experiment [7] was “inactive” each time. The Potency result in [12], in experiment [13], in experiment [14], in [15], in experiment [16] and in experiment [17] was “inactive” each time. Besides, the Potency entry in experiment [18], in [19] and in [20] was “inactive” throughout. Besides, the outcome in experiment [6] was inactive. Also, the max response in [8] is -11%; in experiment [9], -15.9%; in experiment [10] it was -18.8%; in experiment [11], -6.14%.

For the molecule `CO[C@@H]1[C@H](O)[C@@H](O[C@@H]2C[C@H]3CC[C@@H]4C(CC[C@]5(C)[C@@H](C6=CC(=O)OC6)CC[C@]45O)[C@@]3(C)[C@H](O)C2)O[C@H](C)[C@@H]1O` (stereo partly drawn), the Potency entry in [2], in [4], in experiment [5] and in [7] was “inactive” each time. Moreover, the Potency was 89.3 nM (active) in experiment [3]; 112 nM (active) in [8]; 224 nM (active) in experiment [9]; 1780 nM (active) in experiment [10]; 199 nM (active) in [12]; 1260 nM (active) in [13]. For the same molecule, the Potency in experiment [14] was 178 nM (active); in experiment [15], 224 nM (active); in experiment [16] it was 891 nM (active); in experiment [17] it was 1000 nM (active); in experiment [18] it was 199 nM (active); in experiment [19], 178 nM (active). Moreover, the Potency in experiment [20] was 89.1 nM (active). For the same molecule, the result in [6] was inactive. Further, the max response in experiment [11] is 3.09%.

For `C#CCO[C@H]1CN2CCC1CC2`, the Potency result in [1], in [2], in experiment [3], in experiment [4], in experiment [5] and in [7] was “inactive” each time. Besides, the Potency result in experiment [12], in [13], in experiment [14], in experiment [15], in experiment [16] and in experiment [17] was “inactive” in each case. The Potency result in experiment [18], in [19] and in [20] was “inactive” each time. In experiment [6], the result was inactive. The max response in [8] is -0.287%; in experiment [9], -18.5%; in experiment [10], 2.85%; in experiment [11], 2.27%.

As to `Cc1c(Cl)c(OCC(=O)N2CCN(C)CC2)nc2sc(C(=O)NC3CC3)c(N)c12`, the Potency entry in experiment [1], in experiment [2], in experiment [3], in experiment [5], in experiment [7] and in experiment [12] was “inactive” each time. In addition, the Potency result in [13], in experiment [14], in [15], in [16], in experiment [17] and in experiment [18] was “inactive” each time. Further, the Potency entry in experiment [19] and in experiment [20] was “inactive” throughout. Moreover, the molecule was classed as inactive in experiment [6]. Also, the max response was -0.463% in experiment [8], -7.33% in [9], -0.624% in experiment [10] and 0.637% in experiment [11].

These data come from PubChem BioAssay (NCATS).
